The list is not random: actives were taken first. Their share in the collection is about 4%.
UGM FP inh: M. tuberculosis UGM enzyme inhibitors, primary screen, biochemical, fluorescence polarization, single point; purified UGM, fluorescence polarization probe displacement; AID 504406, 2011; actives 0.06% (n = 320,000); UDP-galactopyranose mutase (Mycobacterium tuberculosis (strain ATCC 25618 / H37Rv)), …; inhibition, % at 10 µM; in the data active = inhibition above about 10%, passing the limit was not always enough; inconclusive = no clear call, values can overlap the other calls
FBA Mtb inh: Mtb FBA enzyme inhibitors, primary screen, biochemical, fluorescence, strain H37Rv | Fructose-bisphosphate aldolase (Mycobacterium tuberculosis (strain ATCC 25618 / H37Rv)), … | purified M. tuberculosis FBA, fluorescence read-out | inhibition, % at 1 µM | actives 2.3% (n = 360,000) | AID 588726, 2011
GDH-TPI counter-1: GDH-TPI coupling enzyme inhibitors, primary screen, artefact control for M. tuberculosis FBA inhibitor project, biochemical, absorbance, full deck; AID 588335, 2011; actives 1.2% (n = 360,000); inhibition, % at 4.8 µM; GDH-TPI coupled enzyme counterscreen, NADH absorbance; in the data active = inhibition above about 30%
RecA splice inh: Mtb RecA intein splicing inhibitors, primary screen, biochemical, fluorescence, HTS; cell-free RecA intein splicing; inhibition, % (test concentration not listed); actives 0.75% (n = 290,000); AID 2221, 2009; in the data active = inhibition above about 30%; inconclusive = no clear call, values can overlap the other calls
Rv3671c protease: Rv3671c serine protease inhibitors, primary screen, biochemical, fluorescence polarization, M. tuberculosis H37Rv; inhibition, % at 5.96 µM; actives 0.048% (n = 320,000); P9WHR9; in the data active = inhibition above about 38%;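 note: extracellular domain of Rv3671c used as enzyme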
Mtb bLac sens: beta-lactam sensitization of Mtb H37Rv, H37Rv. M. tuberculosis H37Rv growth with meropenem, percent inhibition. inhibition, % at 25 µM. actives 0.27% (n = 330,000). AID 434955, 2010; call rule not given here;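 note: growth measured after seven days incubation then overnight dye step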
Mtb FBA inh conf: M. tuberculosis aldolase blockers, biochemical, fluorescence, strain H37Rv, confirmation; shares compounds with FBA Mtb inh; purified M. tuberculosis FBA, fluorescence read-out; inhibition, % at 1 µM; actives 78% (n = 5,600); AID 651616, 2012
GDH-TPI counter-2: GDH-TPI coupling enzyme inhibitors, artefact control for M. tuberculosis FBA inhibitor project, biochemical, fluorescence, high throughput; shares compounds with FBA Mtb inh; GDH-TPI coupled enzyme counterscreen; inhibition, % at 1 µM; actives 81% (n = 5,600); in the data active = inhibition above about 10%
A number is an active result; - = inactive; ? = inconclusive; . = not tested or not shown; + = active, no number. Cut-off read from the data, not from the text of the source, unless noted: active = inhibition above about 27%; inactive = the rest.

SMILES	UGM FP inh	FBA Mtb inh	GDH-TPI counter-1	RecA splice inh	Rv3671c protease	Mtb bLac sens	Mtb FBA inh conf	GDH-TPI counter-2
Cc1ccc(-c2nc3ccccn3c2Nc2ccccc2)o1	-	108	-	-	-	-	138	127
N#CC1=CN(Cc2ccccc2)C=C(/C=N/Nc2ccccc2)C1	-	-	-	.	-	-	.	.
O=C(NNC(=O)c1cc2ccccc2cc1O)Nc1ccc(Br)cc1	-	28	-	-	-	-	106	91
O=C(O)c1cc(-c2cccs2)nc2ccc(Br)cc12	-	-	-	-	-	-	.	.
O=C(N/N=C/c1cccc([N+](=O)[O-])c1)c1ccc2nc[nH]c2c1	-	-	-	-	-	-	.	.
CCN(C(=O)COC(=O)Cc1ccc(F)cc1)c1c(N)n(Cc2ccccc2)c(=O)[nH]c1=O	-	-	-	.	-	-	.	.
Cc1ccc(S(=O)(=O)NCCc2cn3nc(C)c(C)nc3n2)cc1C	-	64	-	-	-	-	159	159
O=C1NC(c2ccccc2Cl)Nc2ccccc21 (configuration not stated)	-	57	-	-	-	-	114	100
Fc1ccc(C2CC(c3cccs3)=NN2c2ccccc2)cc1 (configuration not stated)	.	107.3	-	-	.	.	32.9	21.7
CC(C)Cc1nc(N2CCOCC2)c(C#N)c2c1COC(C)(C)C2	-	36.5	-	-	-	-	-	-
CC(/C=N/NC(=O)c1cc(-c2ccncc2)nc2ccccc12)=C\c1ccco1	-	-	-	.	-	?	.	.
O=C(Oc1ccc2ccc(=O)oc2c1)C1CCCCC1	-	108.4	-	-	-	-	+	+
C#CCn1c(=NC(=O)c2sc3ccccc3c2Cl)sc2cc(S(N)(=O)=O)ccc21	-	39	42	-	-	-	+	+
NC(c1csc(Nc2ccc(C(=O)c3ccccc3)cc2)n1)C1CCCCC1 (configuration not stated)	.	-	-	.	.	.	.	.
O=C1NC(c2ccc(O)cc2)Nc2ccccc21 (configuration not stated)	-	37	-	-	-	-	39	34
CCOC(=O)c1cc2c(=O)n3ccccc3nc2n(CCOC)c1=NC(=O)c1c(-c2c(F)cccc2Cl)noc1C	-	49	37	-	-	-	178	166
CCOC(=O)c1cc(-c2ccc(OC)cc2)nc2c1c(C)nn2CCC#N	-	31	31	-	-	-	76	60
O=C(N/N=C/c1ccc2c(c1)OCO2)c1cccc(NC(=O)c2ccccc2Cl)c1	-	-	-	.	-	-	.	.
COc1ccccc1S(=O)(=O)N(C)C[C@@H]1OCc2cnnn2CCCC(=O)N([C@H](C)CO)C[C@H]1C	.	-	-	.	.	.	.	.
COc1cc(C=NNc2ccccc2)ccc1OC(=O)c1ccccc1	.	-	-	.	.	.	.	.
O=CNc1c(Cl)cc2c(c1Cl)Cc1cc([N+](=O)[O-])ccc1-2	.	-	-	.	.	.	.	.
O=C(NC1CC1)c1ccc2c(c1)N(Cc1ccc(Cl)cc1)CCS2	-	106	-	-	-	-	54	48
CC(=O)Nc1ccc(NC(=O)C(C)OC(=O)CCCOc2ccc(Cl)cc2C)cc1 (configuration not stated)	-	-	-	-	-	-	.	.
Cc1c(C)c2c(OCC(=O)NCc3cccnc3)cc3c(c2oc1=O)CCC(C)(C)O3	-	57	-	-	-	-	69	52
COc1ccc(CCn2c(=N)c(C(=O)NCc3ccco3)cc3c(=O)n4ccccc4nc32)cc1	-	-	-	-	-	-	.	.

From PubChem
